Results as given in PubChem BioAssay (NCI).
About 83,000 compounds went through this panel and 20% of them were active in at least one assay; those are over-represented in the sample as a whole.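 Plates (96-well) were seeded with cells, treated with compound at one concentration, and incubated for 48 hours before percent growth was determined.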 Unmarked numbers belong to inactive results. The calls were made as follows: active = growth percent below 10; inactive = the rest.

Tested on: OVCAR-8 ovarian
Assay: NCI-60 one-dose screen, 48 h (100 = growth as untreated, 0 = no growth, -100 = all killed)
Settings: 10 µM

| SMILES | growth |
| --- | --- |
| CC(=O)OC(OC(C)=O)C1CCCO1 (configuration not stated) | 103% |
| O=C(O)c1ccnc(Br)c1 | 103% |
| c1ccc2c(N3CCCCC3)ncnc2c1 | 94.4% |
| COc1ccccc1N=Nc1c(O)ccc2cc(S(=O)(=O)O)ccc12 | 93.2% |
| N#Cc1c(N)sc(=S)c2c1CCCC2 | 103% |
| O=C(CCl)N1CCN(C/C=C/c2ccccc2)CC1 | 80% |
| C#CCSc1nnnn1-c1ccc(Br)c(C)c1 | 82.5% |
| C=CC[N+](C)(C)C | 106% |
| Nc1ccc(N)c([N+](=O)[O-])c1 | 111% |
| O=C(Nc1cc(-c2ccccc2)[nH]n1)c1ccc(Cl)cc1 | 84.3% |
| CC(C)C(C#N)(C(C)C)C(C)C | 109% |
| CCOC(=O)C(CCC(C)C)C(=O)OCC | 95.6% |
| C=CCNC(=O)c1ccc(OC)cc1 | 107% |
| S=c1[nH]ccn1-c1ccccc1Cl | 105% |
| NC(=S)N/N=C/c1ccc(N)cc1 | 102% |
| CCCCC(O)c1ccccc1 (configuration not stated) | 93.8% |
| CCOc1ccc(Br)cc1/C=N\N=C\c1cc(Br)ccc1OCC | 95.6% |
| O=C1Cc2ccccc2C(=O)O1 | 102% |
| CC(C)CCOC(=O)c1ccccc1 | 99.4% |
| COC(=O)c1ccc(C(C)C)cc1 | 106% |
| COc1cccc(/C=N/NC(=S)NC2CC3CCC2C3)c1O (configuration not stated) | 40.5% |
| CCOC(=O)C1OC1c1ccccc1 (configuration not stated) | 106% |
